Columns and labels:
Experiment in all cases: DAPPL (digital affinity profiling via proximity ligation, sequencing); 10 mM Tris-HCl pH 7.5, 50 mM NaCl, 1 mM DTT, 4% glycerol, room temperature, 30 min; GST-TFs on glutathione beads, 16-mer random dsDNA library, 0.1% formaldehyde crosslink after washing; high values mean tight binding
FLI1 = target: T1, FLI1 (Homo sapiens, UniProt Q01543 1-452); conditions: protein: recombinant; tags: N-terminal GST; dsDNA, one strand shown
T1 sequence: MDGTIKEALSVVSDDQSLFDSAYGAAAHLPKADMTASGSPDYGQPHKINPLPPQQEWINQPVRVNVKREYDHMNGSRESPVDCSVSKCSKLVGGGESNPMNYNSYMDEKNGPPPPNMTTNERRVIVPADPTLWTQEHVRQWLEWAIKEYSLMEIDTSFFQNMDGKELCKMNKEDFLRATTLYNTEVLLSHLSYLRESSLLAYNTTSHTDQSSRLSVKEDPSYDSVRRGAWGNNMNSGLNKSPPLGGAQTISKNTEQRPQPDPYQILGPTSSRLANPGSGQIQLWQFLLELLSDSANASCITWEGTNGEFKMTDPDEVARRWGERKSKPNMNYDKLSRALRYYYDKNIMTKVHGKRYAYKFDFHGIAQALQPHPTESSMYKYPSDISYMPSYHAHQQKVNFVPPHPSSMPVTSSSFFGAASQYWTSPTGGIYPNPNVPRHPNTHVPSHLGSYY
Outline: (§1)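 Sequencing on an Illumina NextSeq500 followed washing, crosslinking with 0.1% formaldehyde, proximity ligation (BsaI/T4 ligase, 1 h, 37 °C) and PCR amplification of pools that had been incubated for 30 min at room temperature with 200 nmole of a random double-stranded 16-mer DNA library in Tris/NaCl/DTT/glycerol buffer. Each pool held DNA-barcoded human transcription factors, expressed in yeast as GST fusions and captured on glutathione beads, plus a tag-only sample. Binding signal is a hexamer's read frequency for a factor divided by its frequency in the tag-only sample.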

ELK1 = target: T2, ELK1 (Homo sapiens, UniProt P19419 1-428); conditions: protein: recombinant; tags: N-terminal GST; dsDNA, one strand shown
T2 sequence: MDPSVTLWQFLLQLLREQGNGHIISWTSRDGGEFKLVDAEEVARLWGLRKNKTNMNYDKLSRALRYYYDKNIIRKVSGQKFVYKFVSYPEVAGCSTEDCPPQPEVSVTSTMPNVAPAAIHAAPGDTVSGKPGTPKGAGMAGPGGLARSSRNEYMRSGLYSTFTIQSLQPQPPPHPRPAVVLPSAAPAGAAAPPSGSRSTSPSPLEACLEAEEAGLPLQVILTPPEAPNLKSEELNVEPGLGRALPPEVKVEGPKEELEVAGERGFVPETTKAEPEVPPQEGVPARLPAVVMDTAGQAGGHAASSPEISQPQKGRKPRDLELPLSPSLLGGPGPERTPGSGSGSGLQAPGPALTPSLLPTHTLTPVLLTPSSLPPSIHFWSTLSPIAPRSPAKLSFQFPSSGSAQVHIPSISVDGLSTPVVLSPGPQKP
Outline: as §1

GABPA = target: T3, GABPA (Homo sapiens, UniProt Q06546 1-454); conditions: protein: recombinant; tags: N-terminal GST; dsDNA, one strand shown
T3 sequence: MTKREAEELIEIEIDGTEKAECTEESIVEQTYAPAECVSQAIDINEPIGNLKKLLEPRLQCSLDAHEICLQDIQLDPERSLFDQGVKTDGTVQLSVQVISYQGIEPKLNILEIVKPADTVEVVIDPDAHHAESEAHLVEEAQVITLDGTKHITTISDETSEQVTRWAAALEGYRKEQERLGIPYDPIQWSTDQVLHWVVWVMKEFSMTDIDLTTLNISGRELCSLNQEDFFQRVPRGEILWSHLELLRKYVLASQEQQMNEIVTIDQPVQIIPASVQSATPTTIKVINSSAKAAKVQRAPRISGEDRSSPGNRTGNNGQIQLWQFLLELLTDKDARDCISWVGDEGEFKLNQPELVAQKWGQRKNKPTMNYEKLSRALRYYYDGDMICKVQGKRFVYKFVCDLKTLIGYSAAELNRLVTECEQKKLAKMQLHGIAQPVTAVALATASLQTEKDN
Outline: as §1

ERG = target: T4, ERG (Homo sapiens, UniProt P11308 1-479); conditions: protein: recombinant; tags: N-terminal GST; dsDNA, one strand shown
T4 sequence: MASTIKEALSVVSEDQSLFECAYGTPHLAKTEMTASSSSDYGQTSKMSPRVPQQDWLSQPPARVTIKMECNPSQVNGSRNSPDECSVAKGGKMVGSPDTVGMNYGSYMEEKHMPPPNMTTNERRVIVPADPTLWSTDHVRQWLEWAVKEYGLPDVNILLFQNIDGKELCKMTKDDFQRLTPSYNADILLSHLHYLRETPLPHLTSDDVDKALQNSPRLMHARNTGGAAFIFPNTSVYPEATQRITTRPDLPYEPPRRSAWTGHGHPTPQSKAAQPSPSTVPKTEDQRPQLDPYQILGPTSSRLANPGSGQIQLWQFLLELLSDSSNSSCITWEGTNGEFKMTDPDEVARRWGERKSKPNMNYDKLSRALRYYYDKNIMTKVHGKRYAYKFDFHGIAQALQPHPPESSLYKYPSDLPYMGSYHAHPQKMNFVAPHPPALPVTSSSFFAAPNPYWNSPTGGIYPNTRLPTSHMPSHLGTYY
Outline: as §1

ELF1 = ELF1 (Homo sapiens, UniProt P32519 1-619); conditions: protein: recombinant; tags: N-terminal GST; dsDNA, one strand shown
ELF1, sequence (P32519 whole entry): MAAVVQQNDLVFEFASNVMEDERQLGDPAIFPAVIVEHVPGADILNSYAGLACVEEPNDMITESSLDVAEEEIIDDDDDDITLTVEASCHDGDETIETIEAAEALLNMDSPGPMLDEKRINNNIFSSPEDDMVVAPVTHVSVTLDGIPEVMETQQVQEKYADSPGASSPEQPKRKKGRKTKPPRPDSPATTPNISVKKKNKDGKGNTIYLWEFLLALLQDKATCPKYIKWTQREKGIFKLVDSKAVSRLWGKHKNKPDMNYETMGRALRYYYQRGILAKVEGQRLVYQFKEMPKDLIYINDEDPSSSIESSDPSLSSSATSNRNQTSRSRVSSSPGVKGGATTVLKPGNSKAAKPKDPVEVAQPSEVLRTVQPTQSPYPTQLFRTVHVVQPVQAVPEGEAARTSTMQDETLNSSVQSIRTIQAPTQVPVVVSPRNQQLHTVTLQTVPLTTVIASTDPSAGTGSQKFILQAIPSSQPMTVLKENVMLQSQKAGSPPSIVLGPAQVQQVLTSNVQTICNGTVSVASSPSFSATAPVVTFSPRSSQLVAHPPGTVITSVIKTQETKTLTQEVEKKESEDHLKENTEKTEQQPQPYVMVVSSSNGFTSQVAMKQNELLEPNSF
Outline: as §1

EHF = target: T5, EHF (Homo sapiens, UniProt Q9NZC4 1-300); conditions: protein: recombinant; tags: N-terminal GST; dsDNA, one strand shown
T5 sequence: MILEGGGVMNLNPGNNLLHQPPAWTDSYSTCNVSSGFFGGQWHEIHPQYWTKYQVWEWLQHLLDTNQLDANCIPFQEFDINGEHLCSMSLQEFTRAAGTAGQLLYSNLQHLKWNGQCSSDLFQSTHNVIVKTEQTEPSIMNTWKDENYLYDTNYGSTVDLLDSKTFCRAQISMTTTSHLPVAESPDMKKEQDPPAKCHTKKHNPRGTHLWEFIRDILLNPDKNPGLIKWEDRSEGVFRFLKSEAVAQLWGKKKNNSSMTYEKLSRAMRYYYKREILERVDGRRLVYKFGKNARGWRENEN
Outline: as §1

SPI1 = SPI1 (Homo sapiens, UniProt P17947 1-270); conditions: protein: recombinant; tags: N-terminal GST; dsDNA, one strand shown
Outline: as §1

SPIB = SPIB (Homo sapiens, UniProt Q01892 1-262); conditions: protein: recombinant; tags: N-terminal GST; dsDNA, one strand shown
SPIB, sequence (Q01892 whole entry): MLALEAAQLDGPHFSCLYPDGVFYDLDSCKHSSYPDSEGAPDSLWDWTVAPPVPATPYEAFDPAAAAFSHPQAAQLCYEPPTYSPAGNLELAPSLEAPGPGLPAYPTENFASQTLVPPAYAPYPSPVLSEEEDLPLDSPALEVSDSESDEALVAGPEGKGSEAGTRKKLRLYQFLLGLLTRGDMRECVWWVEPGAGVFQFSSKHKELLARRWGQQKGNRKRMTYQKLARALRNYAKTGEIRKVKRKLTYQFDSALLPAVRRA
Outline: as §1

ELK3 = target: T6, ELK3 (Homo sapiens, UniProt P41970 1-407); conditions: protein: recombinant; tags: N-terminal GST; dsDNA, one strand shown
T6 sequence: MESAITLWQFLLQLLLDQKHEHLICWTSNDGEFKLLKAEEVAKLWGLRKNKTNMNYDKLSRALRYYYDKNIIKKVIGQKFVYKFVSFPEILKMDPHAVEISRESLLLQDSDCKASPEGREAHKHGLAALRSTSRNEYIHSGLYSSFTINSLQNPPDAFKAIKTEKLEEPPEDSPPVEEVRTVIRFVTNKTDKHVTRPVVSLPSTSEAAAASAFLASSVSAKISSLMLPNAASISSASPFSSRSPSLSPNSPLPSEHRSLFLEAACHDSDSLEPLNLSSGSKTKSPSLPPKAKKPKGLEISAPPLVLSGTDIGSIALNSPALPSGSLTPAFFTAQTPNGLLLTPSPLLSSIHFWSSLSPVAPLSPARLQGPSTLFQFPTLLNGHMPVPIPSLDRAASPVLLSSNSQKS
Outline: as §1

FEV = target: T7, FEV (Homo sapiens, UniProt Q99581 1-238); conditions: protein: recombinant; tags: N-terminal GST; dsDNA, one strand shown
T7 sequence: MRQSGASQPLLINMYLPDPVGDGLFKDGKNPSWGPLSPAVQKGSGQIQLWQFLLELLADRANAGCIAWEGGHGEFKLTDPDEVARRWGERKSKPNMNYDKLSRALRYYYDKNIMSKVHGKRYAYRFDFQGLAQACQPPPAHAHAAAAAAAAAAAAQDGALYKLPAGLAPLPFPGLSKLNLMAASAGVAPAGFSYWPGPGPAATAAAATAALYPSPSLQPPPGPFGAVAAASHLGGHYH
Outline: as §1

ETV5 = ETV5 (Homo sapiens, UniProt P41161 1-510); conditions: protein: recombinant; tags: N-terminal GST; dsDNA, one strand shown
ETV5, sequence (P41161 whole entry): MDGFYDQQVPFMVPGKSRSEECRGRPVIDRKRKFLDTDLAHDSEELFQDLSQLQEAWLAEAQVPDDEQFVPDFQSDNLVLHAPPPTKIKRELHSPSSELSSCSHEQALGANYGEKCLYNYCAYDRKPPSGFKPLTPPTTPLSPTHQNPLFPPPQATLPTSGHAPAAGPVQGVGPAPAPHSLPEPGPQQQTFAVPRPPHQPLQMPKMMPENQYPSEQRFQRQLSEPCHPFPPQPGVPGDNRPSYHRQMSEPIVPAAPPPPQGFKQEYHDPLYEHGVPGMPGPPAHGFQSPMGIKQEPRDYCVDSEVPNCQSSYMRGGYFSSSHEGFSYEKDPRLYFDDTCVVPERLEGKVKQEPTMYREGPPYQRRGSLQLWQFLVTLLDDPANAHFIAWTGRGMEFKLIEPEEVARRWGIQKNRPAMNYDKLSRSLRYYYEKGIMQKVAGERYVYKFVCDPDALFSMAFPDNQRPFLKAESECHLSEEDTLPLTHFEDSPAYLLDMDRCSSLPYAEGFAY
Outline: as §1

HSF1 = HSF1 (Homo sapiens, UniProt Q00613 1-529); conditions: protein: recombinant; tags: N-terminal GST; chain copies: 3; dsDNA, one strand shown
HSF1, sequence (Q00613 whole entry): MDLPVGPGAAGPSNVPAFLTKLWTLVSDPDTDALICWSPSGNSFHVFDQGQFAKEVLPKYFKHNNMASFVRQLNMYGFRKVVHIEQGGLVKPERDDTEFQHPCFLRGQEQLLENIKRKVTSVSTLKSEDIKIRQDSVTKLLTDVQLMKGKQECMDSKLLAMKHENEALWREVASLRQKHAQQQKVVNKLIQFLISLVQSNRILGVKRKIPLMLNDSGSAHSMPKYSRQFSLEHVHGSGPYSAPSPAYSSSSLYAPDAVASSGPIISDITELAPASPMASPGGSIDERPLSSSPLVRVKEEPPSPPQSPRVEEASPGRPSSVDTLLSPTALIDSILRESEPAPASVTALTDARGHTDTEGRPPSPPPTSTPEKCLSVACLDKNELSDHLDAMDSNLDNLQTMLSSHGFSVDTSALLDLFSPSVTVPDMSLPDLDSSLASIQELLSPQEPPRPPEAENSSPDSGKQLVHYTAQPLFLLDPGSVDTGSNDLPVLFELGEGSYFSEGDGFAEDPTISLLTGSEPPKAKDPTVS
Outline: as §1

SPIC = target: T8, SPIC (Homo sapiens, UniProt Q8N5J4 1-248); conditions: protein: recombinant; tags: N-terminal GST; dsDNA, one strand shown
T8 sequence: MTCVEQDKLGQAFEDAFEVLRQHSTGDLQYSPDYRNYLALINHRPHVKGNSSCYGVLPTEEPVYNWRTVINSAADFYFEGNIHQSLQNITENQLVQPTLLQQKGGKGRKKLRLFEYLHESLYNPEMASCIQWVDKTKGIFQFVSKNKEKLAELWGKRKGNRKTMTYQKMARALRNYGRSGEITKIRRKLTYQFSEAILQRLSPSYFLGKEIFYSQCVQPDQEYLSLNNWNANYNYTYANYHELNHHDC
Outline: as §1

ELF4 = ELF4 (Homo sapiens, UniProt Q99607 1-663); conditions: protein: recombinant; tags: N-terminal GST; dsDNA, one strand shown
ELF4, sequence (Q99607 whole entry): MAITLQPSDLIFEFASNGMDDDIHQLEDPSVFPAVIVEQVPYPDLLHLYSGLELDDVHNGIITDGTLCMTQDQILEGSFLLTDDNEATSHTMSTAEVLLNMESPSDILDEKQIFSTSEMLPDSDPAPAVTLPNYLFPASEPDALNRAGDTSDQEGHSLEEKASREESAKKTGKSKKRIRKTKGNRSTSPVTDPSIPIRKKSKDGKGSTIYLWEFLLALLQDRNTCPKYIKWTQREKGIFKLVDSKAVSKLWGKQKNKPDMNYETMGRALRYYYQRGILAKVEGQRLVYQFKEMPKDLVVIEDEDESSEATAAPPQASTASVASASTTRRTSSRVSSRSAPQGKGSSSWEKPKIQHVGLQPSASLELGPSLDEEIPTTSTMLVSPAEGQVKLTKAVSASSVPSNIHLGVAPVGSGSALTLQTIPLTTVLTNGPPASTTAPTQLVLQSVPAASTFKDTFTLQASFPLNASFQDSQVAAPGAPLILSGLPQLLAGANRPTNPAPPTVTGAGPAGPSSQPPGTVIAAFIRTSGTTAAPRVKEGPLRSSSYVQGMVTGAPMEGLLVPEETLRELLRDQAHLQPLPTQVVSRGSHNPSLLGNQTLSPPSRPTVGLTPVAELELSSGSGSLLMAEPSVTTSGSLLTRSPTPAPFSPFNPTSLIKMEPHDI
Outline: as §1

ELK4 = target: T9, ELK4 (Homo sapiens, UniProt P28324-2 1-405); conditions: protein: recombinant; tags: N-terminal GST; dsDNA, one strand shown
T9 sequence: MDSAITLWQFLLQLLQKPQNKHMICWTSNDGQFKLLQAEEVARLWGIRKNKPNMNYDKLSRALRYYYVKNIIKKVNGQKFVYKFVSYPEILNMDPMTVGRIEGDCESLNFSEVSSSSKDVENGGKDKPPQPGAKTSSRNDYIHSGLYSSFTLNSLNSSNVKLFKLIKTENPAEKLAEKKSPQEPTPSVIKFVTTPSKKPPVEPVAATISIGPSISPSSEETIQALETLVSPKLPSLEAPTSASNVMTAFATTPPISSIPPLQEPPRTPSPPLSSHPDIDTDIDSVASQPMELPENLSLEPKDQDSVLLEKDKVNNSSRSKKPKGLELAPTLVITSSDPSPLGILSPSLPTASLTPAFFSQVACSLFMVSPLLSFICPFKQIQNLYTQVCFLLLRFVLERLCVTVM
Outline: as §1

ETV2 = target: T10, ETV2 (Homo sapiens, UniProt O00321 1-342); conditions: protein: recombinant; tags: N-terminal GST; dsDNA, one strand shown
T10 sequence: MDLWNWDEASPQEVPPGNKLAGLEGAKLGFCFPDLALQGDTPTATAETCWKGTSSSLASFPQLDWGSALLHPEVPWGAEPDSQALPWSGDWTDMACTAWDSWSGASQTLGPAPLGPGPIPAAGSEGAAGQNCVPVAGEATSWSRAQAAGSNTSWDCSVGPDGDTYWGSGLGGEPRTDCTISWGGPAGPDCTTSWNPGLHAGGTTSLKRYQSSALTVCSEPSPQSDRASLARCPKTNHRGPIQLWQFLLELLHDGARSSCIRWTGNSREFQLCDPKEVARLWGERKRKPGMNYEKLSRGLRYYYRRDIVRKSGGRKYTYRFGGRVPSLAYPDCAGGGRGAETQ
Outline: as §1

ELF3 = target: T11, ELF3 (Homo sapiens, UniProt P78545 1-371); conditions: protein: recombinant; tags: N-terminal GST; dsDNA, one strand shown
T11 sequence: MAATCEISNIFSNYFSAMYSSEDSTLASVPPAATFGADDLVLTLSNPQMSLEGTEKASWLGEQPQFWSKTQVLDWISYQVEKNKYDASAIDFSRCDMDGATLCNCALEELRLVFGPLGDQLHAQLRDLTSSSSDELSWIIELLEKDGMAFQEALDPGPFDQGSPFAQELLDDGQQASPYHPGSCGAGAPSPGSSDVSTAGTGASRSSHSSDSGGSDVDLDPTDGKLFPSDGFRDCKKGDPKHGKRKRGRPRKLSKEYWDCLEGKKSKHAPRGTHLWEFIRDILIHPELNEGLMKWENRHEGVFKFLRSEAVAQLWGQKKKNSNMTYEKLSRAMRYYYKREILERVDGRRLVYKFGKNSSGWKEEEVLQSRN
Outline: as §1

CRX = CRX (Homo sapiens, UniProt O43186 1-299); conditions: protein: recombinant; tags: N-terminal GST; dsDNA, one strand shown
CRX, sequence (O43186 whole entry): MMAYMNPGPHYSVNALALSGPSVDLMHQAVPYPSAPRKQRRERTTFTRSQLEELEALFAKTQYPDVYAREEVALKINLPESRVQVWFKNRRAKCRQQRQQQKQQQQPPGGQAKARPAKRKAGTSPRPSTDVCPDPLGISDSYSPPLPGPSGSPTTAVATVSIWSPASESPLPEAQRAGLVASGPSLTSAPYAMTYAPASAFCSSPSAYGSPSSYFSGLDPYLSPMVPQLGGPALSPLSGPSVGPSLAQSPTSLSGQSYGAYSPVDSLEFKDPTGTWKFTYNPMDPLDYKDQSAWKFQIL
Outline: as §1

ETV1 = ETV1 (Homo sapiens, UniProt P50549 1-477); conditions: protein: recombinant; tags: N-terminal GST; dsDNA, one strand shown
ETV1, sequence (P50549 whole entry): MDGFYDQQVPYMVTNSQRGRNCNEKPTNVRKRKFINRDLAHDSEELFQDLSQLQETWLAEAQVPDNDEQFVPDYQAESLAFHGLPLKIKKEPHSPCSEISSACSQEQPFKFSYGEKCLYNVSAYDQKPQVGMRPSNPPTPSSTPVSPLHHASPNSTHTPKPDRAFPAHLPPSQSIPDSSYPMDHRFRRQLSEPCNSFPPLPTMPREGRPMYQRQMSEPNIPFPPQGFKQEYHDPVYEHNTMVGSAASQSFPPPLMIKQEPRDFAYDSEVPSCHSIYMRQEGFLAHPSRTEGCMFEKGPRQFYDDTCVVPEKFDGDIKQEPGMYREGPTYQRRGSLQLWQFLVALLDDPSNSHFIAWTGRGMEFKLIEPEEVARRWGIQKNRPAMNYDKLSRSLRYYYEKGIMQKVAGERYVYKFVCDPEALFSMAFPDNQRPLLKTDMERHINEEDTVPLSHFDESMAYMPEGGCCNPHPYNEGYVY
Outline: as §1

In the case of TGTTGC, the binding signal (FLI1) is reported as 1.33 fold enrichment (6-mer frequency, TF over GST control), the binding signal (ELK1) is reported as 1.32 fold enrichment (6-mer frequency, TF over GST control) and the binding signal (GABPA) is reported as 1.33 fold enrichment (6-mer frequency, TF over GST control). The binding signal (ERG) was 1.3 fold enrichment (6-mer frequency, TF over GST control), the binding signal (ELF1) was 1.31 fold enrichment (6-mer frequency, TF over GST control) and the binding signal (EHF) was 1.3 fold enrichment (6-mer frequency, TF over GST control). The binding signal (SPI1) was 1.33 fold enrichment (6-mer frequency, TF over GST control), the binding signal (SPIB) was 1.35 fold enrichment (6-mer frequency, TF over GST control) and the binding signal (ELK3) was 1.4 fold enrichment (6-mer frequency, TF over GST control). For the same sequence, the binding signal (FEV) was 1.25 fold enrichment (6-mer frequency, TF over GST control), the binding signal (ETV5) was 1.35 fold enrichment (6-mer frequency, TF over GST control) and the binding signal (HSF1) was 1.02 fold enrichment (6-mer frequency, TF over GST control). The binding signal (SPIC) was 1.17 fold enrichment (6-mer frequency, TF over GST control), the binding signal (ELF4) was 1.34 fold enrichment (6-mer frequency, TF over GST control) and the binding signal (ELK4) was 1.37 fold enrichment (6-mer frequency, TF over GST control). For the same sequence, the binding signal (ETV2) was 1.15 fold enrichment (6-mer frequency, TF over GST control), the binding signal (ELF3) was 1.28 fold enrichment (6-mer frequency, TF over GST control) and the binding signal (CRX) was 1.08 fold enrichment (6-mer frequency, TF over GST control). For the same sequence, the binding signal (ETV1) was 1.4 fold enrichment (6-mer frequency, TF over GST control).
